Data: the supplement of paper PMC11732987, “Enantioselective OTUD7B fragment discovery through chemoproteomics screening and high-throughput optimisation” (Communications Chemistry, 2025)

What was measured:
Assay in all cases: log2 ratio of Biotin-Ahx-Ub-VS probe labelling (fragment/DMSO); higher = less target engagement (more negative = stronger competition), active = hit call of the paper (q ≤ 0.05, log2 ratio ≤ -1)
Details in all cases: compound concentration: 200 uM; treatment time: 3 h
OTUD6B = molecular target: T1, OTUD6B (UniProt Q8N6M0)
T1 sequence (whole entry): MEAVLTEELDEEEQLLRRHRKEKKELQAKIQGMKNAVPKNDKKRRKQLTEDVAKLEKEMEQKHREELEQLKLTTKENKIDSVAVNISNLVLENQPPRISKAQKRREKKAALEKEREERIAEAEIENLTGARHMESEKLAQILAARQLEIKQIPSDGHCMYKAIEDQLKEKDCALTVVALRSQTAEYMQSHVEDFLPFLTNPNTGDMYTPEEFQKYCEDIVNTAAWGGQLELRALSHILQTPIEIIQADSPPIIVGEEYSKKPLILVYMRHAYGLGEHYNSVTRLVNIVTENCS
Summary of the method: (§1)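 Average log2 ratios of fragment over vehicle were obtained by unpaired t-test from global-median-normalised Spectronaut label-free quantities. Proteins with ≥2 unique peptides were included. HEK293T lysate (495 µg per sample) was treated in triplicate with fragment at 200 µM or vehicle for 3 h, then with Biotin-Ahx-Ub-VS at 0.5 µM final for 1 h, and labelled DUBs were NeutrAvidin-enriched and run by diaPASEF LC-MS/MS.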

OTUD7B = molecular target: T2, OTUD7B (UniProt Q6GQQ9)
T2 sequence (whole entry): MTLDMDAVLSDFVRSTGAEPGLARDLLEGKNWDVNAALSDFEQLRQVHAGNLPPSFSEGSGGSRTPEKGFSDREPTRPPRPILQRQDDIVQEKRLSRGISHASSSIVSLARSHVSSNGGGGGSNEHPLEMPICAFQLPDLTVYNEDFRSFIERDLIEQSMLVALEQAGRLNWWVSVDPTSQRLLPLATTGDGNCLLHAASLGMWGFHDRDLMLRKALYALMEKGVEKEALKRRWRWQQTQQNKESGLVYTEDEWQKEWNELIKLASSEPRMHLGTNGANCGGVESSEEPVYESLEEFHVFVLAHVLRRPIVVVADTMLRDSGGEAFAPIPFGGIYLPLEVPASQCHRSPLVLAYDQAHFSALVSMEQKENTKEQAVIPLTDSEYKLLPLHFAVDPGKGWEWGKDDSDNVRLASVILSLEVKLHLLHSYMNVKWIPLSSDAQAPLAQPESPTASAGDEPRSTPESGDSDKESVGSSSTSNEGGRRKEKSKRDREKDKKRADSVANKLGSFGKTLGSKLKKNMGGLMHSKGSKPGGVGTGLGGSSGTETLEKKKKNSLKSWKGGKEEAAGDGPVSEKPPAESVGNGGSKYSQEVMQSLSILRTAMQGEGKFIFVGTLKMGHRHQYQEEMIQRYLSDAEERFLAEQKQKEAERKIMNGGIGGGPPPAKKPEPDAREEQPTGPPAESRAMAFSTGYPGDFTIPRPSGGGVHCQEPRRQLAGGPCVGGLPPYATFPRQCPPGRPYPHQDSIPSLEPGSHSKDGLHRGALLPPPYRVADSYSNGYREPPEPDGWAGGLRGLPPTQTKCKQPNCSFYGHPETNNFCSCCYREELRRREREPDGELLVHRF
Summary of the method: as §1

PRPF8 = PRPF8 (UniProt Q6P2Q9)
Summary of the method: as §1

PSMD7 = molecular target: T3, PSMD7 (UniProt P51665)
T3 sequence (whole entry): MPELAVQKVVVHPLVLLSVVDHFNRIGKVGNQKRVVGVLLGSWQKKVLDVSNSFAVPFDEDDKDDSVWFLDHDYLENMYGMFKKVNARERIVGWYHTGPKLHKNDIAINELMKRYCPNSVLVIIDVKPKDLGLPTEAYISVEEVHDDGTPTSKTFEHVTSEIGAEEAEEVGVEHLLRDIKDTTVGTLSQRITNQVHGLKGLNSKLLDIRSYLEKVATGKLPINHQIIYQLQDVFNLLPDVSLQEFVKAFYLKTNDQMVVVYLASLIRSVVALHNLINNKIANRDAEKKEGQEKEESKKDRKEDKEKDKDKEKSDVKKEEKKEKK
Summary of the method: as §1

UCHL1 = UCHL1 (UniProt P09936)
Summary of the method: as §1

UCHL3 = molecular target: T4, UCHL3 (UniProt P15374)
T4 sequence (whole entry): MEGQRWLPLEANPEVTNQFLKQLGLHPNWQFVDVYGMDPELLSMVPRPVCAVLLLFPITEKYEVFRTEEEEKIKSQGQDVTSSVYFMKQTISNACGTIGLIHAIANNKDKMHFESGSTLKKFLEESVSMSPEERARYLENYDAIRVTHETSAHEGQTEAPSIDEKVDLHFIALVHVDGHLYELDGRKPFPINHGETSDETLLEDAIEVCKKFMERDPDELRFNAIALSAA
Summary of the method: as §1

UCHL5 = molecular target: T5, UCHL5 (UniProt Q9Y5K5)
T5 sequence (whole entry): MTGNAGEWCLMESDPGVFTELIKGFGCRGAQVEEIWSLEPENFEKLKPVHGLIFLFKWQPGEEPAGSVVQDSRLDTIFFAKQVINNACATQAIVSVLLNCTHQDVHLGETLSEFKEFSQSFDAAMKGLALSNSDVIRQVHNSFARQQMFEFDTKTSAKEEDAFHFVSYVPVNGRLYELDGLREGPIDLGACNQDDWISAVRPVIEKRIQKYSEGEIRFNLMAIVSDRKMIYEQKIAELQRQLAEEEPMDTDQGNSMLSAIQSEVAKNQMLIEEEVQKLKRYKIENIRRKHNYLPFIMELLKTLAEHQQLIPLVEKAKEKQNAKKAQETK
Summary of the method: as §1

USP10 = USP10 (UniProt Q14694)
Summary of the method: as §1

USP15 = molecular target: T6, USP15 (UniProt Q9Y4E8)
T6 sequence (whole entry): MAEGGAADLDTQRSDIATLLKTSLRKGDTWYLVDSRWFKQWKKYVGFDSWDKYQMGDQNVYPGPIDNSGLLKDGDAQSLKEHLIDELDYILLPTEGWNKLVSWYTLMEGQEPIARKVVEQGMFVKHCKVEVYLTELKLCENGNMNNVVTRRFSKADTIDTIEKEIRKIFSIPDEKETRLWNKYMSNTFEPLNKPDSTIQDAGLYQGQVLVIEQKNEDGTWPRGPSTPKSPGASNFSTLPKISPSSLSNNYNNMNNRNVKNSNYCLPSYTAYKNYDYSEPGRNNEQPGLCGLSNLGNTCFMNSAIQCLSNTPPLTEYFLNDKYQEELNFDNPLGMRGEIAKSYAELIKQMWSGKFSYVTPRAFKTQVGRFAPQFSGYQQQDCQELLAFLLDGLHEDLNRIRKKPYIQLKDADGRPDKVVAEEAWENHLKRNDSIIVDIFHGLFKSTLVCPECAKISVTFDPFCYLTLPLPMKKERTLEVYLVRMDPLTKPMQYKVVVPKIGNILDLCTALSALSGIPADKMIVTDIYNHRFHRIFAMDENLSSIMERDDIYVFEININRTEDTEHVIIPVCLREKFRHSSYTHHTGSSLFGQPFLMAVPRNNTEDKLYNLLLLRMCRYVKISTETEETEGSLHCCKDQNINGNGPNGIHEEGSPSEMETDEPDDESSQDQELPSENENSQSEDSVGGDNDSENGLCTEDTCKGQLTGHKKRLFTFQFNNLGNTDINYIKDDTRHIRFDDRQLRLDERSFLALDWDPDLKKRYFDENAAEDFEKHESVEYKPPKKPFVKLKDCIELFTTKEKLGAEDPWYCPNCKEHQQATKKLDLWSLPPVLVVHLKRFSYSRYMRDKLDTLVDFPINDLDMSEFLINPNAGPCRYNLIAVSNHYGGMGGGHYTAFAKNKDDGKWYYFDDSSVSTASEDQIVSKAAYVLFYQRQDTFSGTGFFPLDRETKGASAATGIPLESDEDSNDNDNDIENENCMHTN
Summary of the method: as §1

USP16 = USP16 (UniProt Q9Y5T5)
Summary of the method: as §1

Measured: log2 ratio of Biotin-Ahx-Ub-VS probe labelling

Chain of USP16 (Q9Y5T5 whole entry, looked up): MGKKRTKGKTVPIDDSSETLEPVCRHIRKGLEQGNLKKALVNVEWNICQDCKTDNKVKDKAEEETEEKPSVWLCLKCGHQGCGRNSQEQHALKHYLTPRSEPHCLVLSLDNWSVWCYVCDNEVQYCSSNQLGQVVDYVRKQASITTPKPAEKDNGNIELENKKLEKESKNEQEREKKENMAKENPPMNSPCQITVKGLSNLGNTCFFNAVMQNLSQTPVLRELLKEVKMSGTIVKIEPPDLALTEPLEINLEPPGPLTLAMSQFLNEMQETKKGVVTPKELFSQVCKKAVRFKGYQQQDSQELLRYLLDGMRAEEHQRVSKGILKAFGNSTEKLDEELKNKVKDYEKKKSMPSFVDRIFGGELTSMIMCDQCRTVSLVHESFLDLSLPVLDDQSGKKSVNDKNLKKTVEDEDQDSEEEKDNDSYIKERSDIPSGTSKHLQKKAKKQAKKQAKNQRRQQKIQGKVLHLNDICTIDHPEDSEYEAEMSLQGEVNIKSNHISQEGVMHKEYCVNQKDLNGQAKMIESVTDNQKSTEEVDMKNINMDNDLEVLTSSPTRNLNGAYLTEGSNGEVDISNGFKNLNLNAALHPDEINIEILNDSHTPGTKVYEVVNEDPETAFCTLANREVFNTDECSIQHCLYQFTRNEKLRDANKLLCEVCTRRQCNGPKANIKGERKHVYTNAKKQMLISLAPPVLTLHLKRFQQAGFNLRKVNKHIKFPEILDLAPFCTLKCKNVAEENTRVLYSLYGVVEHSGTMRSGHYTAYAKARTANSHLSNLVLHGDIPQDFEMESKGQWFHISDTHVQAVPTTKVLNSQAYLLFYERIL
Chain of UCHL1 (P09936 whole entry, looked up): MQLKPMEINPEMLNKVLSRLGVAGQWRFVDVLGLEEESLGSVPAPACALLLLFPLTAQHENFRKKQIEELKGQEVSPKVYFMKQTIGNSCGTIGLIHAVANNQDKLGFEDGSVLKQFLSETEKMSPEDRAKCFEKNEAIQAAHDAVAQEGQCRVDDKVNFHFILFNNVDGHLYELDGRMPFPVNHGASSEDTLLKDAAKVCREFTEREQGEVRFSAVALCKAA
Chain of USP10 (Q14694 whole entry): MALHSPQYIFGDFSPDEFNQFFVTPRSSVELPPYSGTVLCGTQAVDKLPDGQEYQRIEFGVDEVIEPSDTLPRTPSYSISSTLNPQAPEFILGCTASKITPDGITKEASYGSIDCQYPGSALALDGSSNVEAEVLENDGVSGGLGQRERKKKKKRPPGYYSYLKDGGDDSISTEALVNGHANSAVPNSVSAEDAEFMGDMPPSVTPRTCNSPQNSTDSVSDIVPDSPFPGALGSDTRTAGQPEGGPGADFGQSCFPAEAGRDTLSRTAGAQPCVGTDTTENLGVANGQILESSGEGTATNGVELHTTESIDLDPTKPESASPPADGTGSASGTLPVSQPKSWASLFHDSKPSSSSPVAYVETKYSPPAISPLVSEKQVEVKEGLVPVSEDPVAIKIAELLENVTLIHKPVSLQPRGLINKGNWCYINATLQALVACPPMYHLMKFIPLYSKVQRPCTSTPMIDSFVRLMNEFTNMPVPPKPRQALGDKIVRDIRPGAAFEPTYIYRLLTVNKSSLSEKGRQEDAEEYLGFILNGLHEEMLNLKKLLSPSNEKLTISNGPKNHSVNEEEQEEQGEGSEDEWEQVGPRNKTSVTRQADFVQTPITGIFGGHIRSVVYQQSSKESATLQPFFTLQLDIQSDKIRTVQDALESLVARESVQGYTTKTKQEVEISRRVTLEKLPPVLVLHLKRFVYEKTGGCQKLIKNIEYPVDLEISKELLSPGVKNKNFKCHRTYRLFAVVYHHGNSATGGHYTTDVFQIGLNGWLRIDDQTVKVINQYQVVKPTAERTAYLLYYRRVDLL

O=C(CCl)N1CCC(c2ccn[nH]2)C1 (stereo not given)
inactive: OTUD6B -0.234 | OTUD7B -0.648 | PRPF8 -0.154 | PSMD7 -0.294 | UCHL1 -0.579 | UCHL3 -0.0683 | UCHL5 -0.213 | USP10 -0.079 | USP15 -0.555 | USP16 -0.161
